An excerpt weighted towards active compounds, which were near 19% of everything screened.
ELG1 repair inh: qHTS screen for small molecules that inhibit ELG1-dependent DNA repair in human embryonic kidney (HEK293T) cells expressing luciferase-tagged ELG1; HEK293T ELG1-luciferase reporter, luminescence, 16 h; DNA damage induced by 5-fluorouridine; Potency, µM (top dose mostly 46.1 µM), for the others: at the highest dose activity change, negative = inhibition, hits mostly inhibitors; 330,000 tested, 2.3% active; AID 504467, 2011; also: potency is read from the fitted curve at half-maximal effect; nearly all actives have a fitted effect of over 55% in size
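DMSO vehicle served as the neutral condition. Each well held 2,000 cells given 5-fluorouridine plus compound; after 16 hr at 37 °C/5% CO2, ONE-Glo was added and luciferase measured 30 min later.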
TDP1 cell CPT: qHTS for Inhibitors of human tyrosyl-DNA phosphodiesterase 1 (TDP1): qHTS in cells in presence of CPT; chicken DT40 Tdp1-/-;hTDP1 cells + 20 nM CPT, ATP luminescence, 48 h; Potency, µM (titrated, usually from 46.2 µM), without a hit: at the highest dose activity change, negative = growth inhibition, usual class: inhibitors; 420,000 tested, 12% active; also: potency is read from the fitted curve at half-maximal effect; nearly all actives have a fitted effect of over 55% in size
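Chicken DT40 Tdp1-/- cells stably complemented with human TDP1 were seeded at 400 cells/well in medium containing 20 nM camptothecin, exposed to pin-transferred compounds, and grown at 37 °C for at least 48 hr. Viability was read as ATP luminescence.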
HT1080 IDH1KD tx: qHTS for induction of synthetic lethality in tumor cells producing 2HG: qHTS for the HT-1080-IDH1KD cell line; HT-1080 IDH1 knockdown viability, ATP luminescence, 48 h; Potency, µM (doses to about 46.1 µM), for inactives: at the highest dose activity, negative = toxicity, usual class: cytotoxic; 360,000 tested, 2% active; AID 686971, 2013;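 also: potency is read from the fitted curve at half-maximal effect; 0% = DMSO wells and -100% = cell-free medium wells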
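Assay cells: HT-1080 with IDH1 knockdown, 750 per well, RPMI/5% FBS. Exposure: 48 h at 37 °C following 2 h pre-incubation. Read: CellTiter-Glo luminescence; fitted concentration-response, curve class assigned.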
HT1080-NT tox: qHTS for induction of synthetic lethality in tumor cells producing 2HG: qHTS for the HT-1080-NT fibrosarcoma cell line. AID 686970, 2013. Potency, µM (highest dose often 46.1 µM), for inactives: at the highest dose activity, negative = less viability, usual class: cytotoxic. 360,000 tested, 1.6% active. HT-1080-NT fibrosarcoma viability, CellTiter-Glo ATP luminescence, 48 h;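 also: NT is the 2HG producing partner of a matched IDH1 knockdown line; potency is read from the fitted curve at half-maximal effect; 0% = DMSO-treated cells and -100% = media-only wells without cells; nearly all actives have a fitted effect of over 55% in size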
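750 cells/well, RPMI + 5% FBS; 2 h settle, compound pin-transfer, 48 h at 37 degrees C. CellTiter-Glo 10 min RT, luminescence. Normalized to DMSO and media-only wells.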
TDP1 cell noCPT: qHTS for Inhibitors of human tyrosyl-DNA phosphodiesterase 1 (TDP1): qHTS in cells in absence of CPT; 420,000 tested, 15% active; Potency, µM (doses to about 46.2 µM), without a hit: top-dose activity change, negative = growth inhibition, hits mostly inhibitors; DT40 Tdp1-/- hTDP1 cells, no CPT, ATP luminescence, 48 h; also: potency is read from the fitted curve at half-maximal effect; nearly all actives have a fitted effect of over 55% in size
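Readout: luminescence from CellTiter-Glo after 30 min in the dark at RT. Cells: DT40 Tdp1-/- with stable hTDP1, 400/well. Exposure: compounds alone, ≥48 hr, 37 °C.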
IL1B secr inh: qHTS for Inhibitors of Inflammasome Signaling: IL-1-beta AlphaLISA Primary Screen. THP-1 LPS/ATP IL-1B secretion, AlphaLISA, 16 h; active compounds read low. activity change, % at 57.5 µM. AID 743279, 2014. 360,000 tested, 4.7% active; in the data active = activity change below about -50%; inconclusive = mostly about -30% to -49%
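Secreted IL-1B measured by AlphaLISA bead assay after 16 h compound exposure of THP-1 cells; compounds (final up to 57.5 uM) added 1 h before LPS (250 ng/mL) and ATP (1.25 mM) stimulation; lower signal means less secretion.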
* = called active by the depositor; [ ] = dose if it differs, or a comment. Unless noted, calls follow the shape of the dose curve; as a rule, active = well fitted curve in the direction sought with a large enough effect; inconclusive = small, poorly fitted or top-dose-only effect, or another doubt; inactive = no such curve, though single readings can be large; an effect the other way counts as inactive or inconclusive. Unless noted, % is scaled to controls: 0 for no effect and ±100 for the full control effect.

Screening Cc1nc2cc(NC(=O)[C@@H]3C[C@@H](Sc4ccccn4)CN3Cc3cccc(Cl)c3)ccc2s1 returned TDP1 cell CPT 14%[9.04 µM] and TDP1 cell noCPT -22%.
Screening CCCNC(=O)c1ccc(N2CCC3(CC2)CC(c2ccccc2)=NO3)c([N+](=O)[O-])c1 returned ELG1 repair inh inconclusive, TDP1 cell CPT 21µM*, HT1080 IDH1KD tx 6%, HT1080-NT tox -21%, TDP1 cell noCPT inconclusive and IL1B secr inh inconclusive.
Screening O=[N+]([O-])c1ccc2nc(-[n+]3c(-c4ccccc4)cc(-c4ccccc4)cc3-c3ccccc3)[nH]c2c1 returned ELG1 repair inh 23µM*, TDP1 cell CPT 23µM*, HT1080 IDH1KD tx -13%, HT1080-NT tox -1%, TDP1 cell noCPT 21µM* and IL1B secr inh inconclusive.
COc1cccc(CC(=O)OC(C)C(=O)Nc2ncc(Cl)cc2Cl)c1 (stereo unspecified) was read as ELG1 repair inh -6%, TDP1 cell CPT -20%, HT1080 IDH1KD tx -7%, HT1080-NT tox 0%, TDP1 cell noCPT -10% and IL1B secr inh -5.
COC(=O)[C@@H]1CCCN1Cc1ccc2c(c1)CN(Cc1coc3ccccc3c1=O)CCO2 was read as TDP1 cell CPT 13%[9.04 µM] and TDP1 cell noCPT -2%.
`C=CCC[C@@H](Cc1ccc(F)cc1)C(=O)OCCNC(=O)[C@@H](CC=C)CC(=O)N[C@H](CO)Cc1ccccc1` gave ELG1 repair inh inconclusive, TDP1 cell CPT 21µM*, HT1080 IDH1KD tx -4%, HT1080-NT tox -13%, TDP1 cell noCPT inconclusive and IL1B secr inh 2.
Screening Cc1cccc(C(=O)NC(=S)Nc2cccc3nc(C)ccc23)c1 returned ELG1 repair inh 6%, TDP1 cell CPT inconclusive, HT1080 IDH1KD tx 13%, HT1080-NT tox 1%, TDP1 cell noCPT inconclusive and IL1B secr inh 0.
For C=CCN1C(c2cccc(C(F)(F)F)c2)=CS/C1=C(\C#N)c1nnc(N2CCOCC2)n1-c1ccccc1 the results were TDP1 cell CPT 23µM*, HT1080 IDH1KD tx -12%, HT1080-NT tox -2%, TDP1 cell noCPT inconclusive and IL1B secr inh inconclusive.
For Cc1ccc(C(=O)N/C(=C\c2cn(S(=O)(=O)N(C)C)c3ccccc23)C(=O)NCCN2CCOCC2)cc1 the results were ELG1 repair inh -14%, TDP1 cell CPT inconclusive, HT1080 IDH1KD tx -1%, HT1080-NT tox -11%, TDP1 cell noCPT 5% and IL1B secr inh 37.
`COCCNC(=O)CSc1nnc(-c2ccc(C)cc2)c(-c2ccc(C)cc2)n1` gave ELG1 repair inh inconclusive, TDP1 cell CPT 26µM*, HT1080 IDH1KD tx -12%, HT1080-NT tox -7%, TDP1 cell noCPT inconclusive and IL1B secr inh -26.
Screening COc1ccc(N(C(=O)c2snc(C(N)=O)c2N)C(C(=O)NCc2ccc(F)cc2)c2ccc(O)cc2)cc1 (stereo unspecified) returned ELG1 repair inh inconclusive, TDP1 cell CPT inconclusive, HT1080 IDH1KD tx inconclusive, HT1080-NT tox -26%, TDP1 cell noCPT inconclusive and IL1B secr inh -88*.
For CCCN(C(=O)CSc1nnc(-c2ccoc2C)n1N)C1CCS(=O)(=O)C1 (stereo unspecified) the results were ELG1 repair inh 0.65µM*, TDP1 cell CPT -6%, HT1080 IDH1KD tx 5%, HT1080-NT tox -7%, TDP1 cell noCPT -2% and IL1B secr inh 6.
For Nc1nc(-c2ccccc2)[nH]c(=O)c1N the results were ELG1 repair inh -4%, TDP1 cell CPT 26µM*, HT1080 IDH1KD tx 2%, HT1080-NT tox 1%, TDP1 cell noCPT inconclusive and IL1B secr inh -14.
`CC1CCCCC1NC(=O)c1cc(S(=O)(=O)N2CCCCC2)ccc1N1CCOCC1` (stereo unspecified) gave ELG1 repair inh 3%, TDP1 cell CPT inconclusive, HT1080 IDH1KD tx -2%, HT1080-NT tox 4%, TDP1 cell noCPT inconclusive and IL1B secr inh 16.
CCOC(=O)C1(Cc2ccc(Cl)cc2)CCN(Cc2cn(CC)nc2C)CC1 was read as ELG1 repair inh inconclusive, TDP1 cell CPT 16µM*, HT1080 IDH1KD tx 7%, HT1080-NT tox -2%, TDP1 cell noCPT inconclusive and IL1B secr inh inconclusive.
Screening COc1ccccc1C(=O)Nc1nnc(S(=O)(=O)N(C)c2ccc(Cl)cc2)s1 returned TDP1 cell CPT -15% and TDP1 cell noCPT inconclusive.
Cc1ccc(NC(=O)Cn2cc3c(n2)CCC(C)C3)cc1C (stereo unspecified) was read as TDP1 cell CPT -24% and TDP1 cell noCPT 0%.
`CCOC(=O)C1=C[C@@H](c2ccccc2)N(S(=O)(=O)c2ccc(C)cc2)[C@H]1c1cccc(Cl)c1` gave TDP1 cell CPT inconclusive, HT1080 IDH1KD tx 9%, HT1080-NT tox 2%, TDP1 cell noCPT 23µM* and IL1B secr inh 12.
Screening Nc1ccc2nc(-c3ccccc3)cnc2c1 returned TDP1 cell CPT 0%, HT1080 IDH1KD tx -1%, HT1080-NT tox 6%, TDP1 cell noCPT -23% and IL1B secr inh -4.
Screening Cn1c(NCCc2ccncc2)nc2cc(-c3ccccc3)sc2c1=O returned TDP1 cell CPT 26µM*, HT1080 IDH1KD tx 21%, HT1080-NT tox -6%, TDP1 cell noCPT inconclusive and IL1B secr inh -23.
For CC1CC(C)CN(c2ncnc3c2cnn3-c2ccc(Cl)cc2)C1 (stereo unspecified) the results were ELG1 repair inh inconclusive, TDP1 cell CPT inconclusive, HT1080 IDH1KD tx 12%, HT1080-NT tox 23%, TDP1 cell noCPT inconclusive and IL1B secr inh -20.
Screening COc1ccc2cc1Oc1ccc(cc1)C[C@H]1c3c(cc4c(c3Oc3cc5c(cc3OC)CCN(C)[C@@H]5C2)OCO4)CCN1C returned ELG1 repair inh -26%, TDP1 cell CPT 6.5µM*, HT1080 IDH1KD tx 21µM*, HT1080-NT tox 16µM*, TDP1 cell noCPT 5.8µM* and IL1B secr inh inconclusive.
`Cc1nc2ccc(NC(=S)NC3CCCCC3)cc2nc1C` gave ELG1 repair inh inconclusive, TDP1 cell CPT -18%, HT1080 IDH1KD tx -2%, HT1080-NT tox 2%, TDP1 cell noCPT -5% and IL1B secr inh -14.
Screening Cc1ccc(C)c(S(=O)(=O)N2CCCC2CNC(=O)C(=O)NC2CCCCCC2)c1 (stereo unspecified) returned ELG1 repair inh -16%, TDP1 cell CPT inconclusive, HT1080 IDH1KD tx 12%, HT1080-NT tox 8%, TDP1 cell noCPT 23µM* and IL1B secr inh -23.

Screening results (PubChem)
